DT40 TDP1 no CPT = qHTS for Inhibitors of human tyrosyl-DNA phosphodiesterase 1 (TDP1): qHTS in cells in absence of CPT; actives 15% (n = 420,000); DT40 Tdp1-/- hTDP1 cells, no CPT, ATP luminescence, 48 h; Potency, µM (series often up to 46.2 µM), for the others: top-dose activity change, negative = growth inhibition, actives largely listed as inhibitors; further: potency means the concentration at half of the fitted maximal effect; on the % scale 0 is the no-effect control and ±100 the full control effect; nearly all actives have a fitted effect of over 55% in size
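Camptothecin absent (DMSO only). Human TDP1-complemented DT40 knockout cells, 400 cells/well, 37 °C for minimum 48 hr; ATP measured via CellTiter-Glo, 30 min dark incubation, luminescence.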
IL1B secr inh = inflammasome signaling inhibition, IL-1 beta readout; THP-1 LPS/ATP IL-1B secretion, AlphaLISA, 16 h; active compounds read low; activity change, % at 57.5 µM; actives 4.7% (n = 360,000); AID 743279; in the data active means activity change below about -50%; inconclusive means mostly about -30% to -49%; further: on the % scale 0 is the no-effect control and ±100 the full control effect
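Secreted IL-1B measured by AlphaLISA bead assay after 16 h compound exposure of THP-1 cells; compounds (final up to 57.5 uM) added 1 h before LPS (250 ng/mL) and ATP (1.25 mM) stimulation; lower signal means less secretion.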
DT40 TDP1 CPT = DT40-hTDP1 cell growth loss with CPT; chicken DT40 Tdp1-/-;hTDP1 cells + 20 nM CPT, ATP luminescence, 48 h; Potency, µM (titrated, usually from 46.2 µM), for inactives: at the highest dose activity change, negative = growth inhibition, actives largely listed as inhibitors; actives 12% (n = 420,000); further: potency means the concentration at half of the fitted maximal effect; on the % scale 0 is the no-effect control and ±100 the full control effect; nearly all actives have a fitted effect of over 55% in size
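Chicken DT40 Tdp1-/- cells complemented with human TDP1, 400 cells/well, exposed to compounds plus 20 nM camptothecin for at least 48 h at 37 C; viability read as ATP content by CellTiter-Glo luminescence.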
ClpP mod = qHTS Assay for Activators of ClpP; ATP-dependent Clp protease proteolytic subunit (Bacillus subtilis (strain 168)), P80244; purified B. subtilis ClpP, FRET peptide cleavage, 20 min; Potency, µM (top dose mostly 57.5 µM), for inactives: at the top dose activity change, negative = active; actives 1.9% (n = 340,000); AID 651965, 2013; active means well fitted falling curve with a large enough effect; inconclusive means small, poorly fitted or top-dose-only effect; inactive means no such curve, though single readings can be large or run the other way; further: potency means the concentration at half of the fitted maximal effect; the source files actives as falling curves though it sought activators and does not explain the sign; nearly all actives have a fitted effect of over 65% in size
Target sequence (P80244 whole entry, looked up): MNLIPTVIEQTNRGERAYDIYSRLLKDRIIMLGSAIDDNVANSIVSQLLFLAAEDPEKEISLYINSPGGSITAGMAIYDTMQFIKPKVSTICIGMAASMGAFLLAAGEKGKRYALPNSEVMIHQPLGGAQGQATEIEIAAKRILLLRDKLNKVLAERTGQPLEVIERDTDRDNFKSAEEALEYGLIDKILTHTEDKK
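Purified B. subtilis ClpP, 10 microg/mL final in Tris/HCl pH8 with KCl, BSA, glycerol and Tween-20, cleaved an Abz/nitrotyrosine-quenched decapeptide. Fluorescence (ex 320, em 430) was read at 0 and 20 min at room temperature. Delta was normalized to 5.8 microM ADEP and DMSO/no-enzyme controls.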
D3 antag = blocks the human D3 dopamine receptor. D3R cells, DiscoveRx beta-arrestin luminescence, antagonist mode; active compounds read low. max response, negative = inhibition, %. P35462. actives 2.5% (n = 360,000); in the data active means max response below about -50%; inconclusive means no clear call, values can overlap the other calls; further: on the % scale 0 is the no-effect control and ±100 the full control effect
Target sequence (P35462 whole entry, looked up): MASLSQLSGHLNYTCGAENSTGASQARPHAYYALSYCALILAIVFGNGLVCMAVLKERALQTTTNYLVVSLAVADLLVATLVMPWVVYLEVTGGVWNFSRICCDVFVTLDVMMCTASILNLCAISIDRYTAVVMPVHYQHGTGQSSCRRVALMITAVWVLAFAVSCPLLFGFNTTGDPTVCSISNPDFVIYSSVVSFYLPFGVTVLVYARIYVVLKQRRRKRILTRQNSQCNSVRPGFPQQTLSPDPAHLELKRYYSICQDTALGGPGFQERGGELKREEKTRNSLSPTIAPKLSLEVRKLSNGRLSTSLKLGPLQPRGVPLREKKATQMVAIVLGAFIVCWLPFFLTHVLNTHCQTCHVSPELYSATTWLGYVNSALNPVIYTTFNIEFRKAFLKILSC
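Cells plated overnight at 1500 cells/well, then exposed to library compounds with dopamine controls for 90 minutes at 37 degrees C. DiscoveRx reagent added for 30–60 minutes at room temperature; luminescence read, quantitative HTS format.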
D3 ag = agonists of human D3 dopamine receptor; D3R DiscoveRx beta-arrestin cells, luminescence, 90 min; max activation, %; P35462; AID 652048; actives 0.58% (n = 410,000); in the data active means max activation above about 30%; further: 0% is about no effect
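Agonist mode: compounds and dopamine controls were applied to plated cells for 90 min at 37 degrees C after an overnight attachment at 1500 cells/well. Luminescent read-out followed 30 - 60 minutes at room temperature with DiscoveRx detection reagent.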
The depositor's hits bear a star; i = inactive; ? = inconclusive; · = no result shown. This is a sample that favours compounds with a hit; in the whole collection about 21% have one here. Unless noted, the call rests on the fitted dose curve; in most records, active means well fitted inhibition curve with a large enough effect; inconclusive means small, poorly fitted or top-dose-only effect; inactive means flat fitted curve, though single readings scatter.

SMILES	DT40 TDP1 no CPT	IL1B secr inh	DT40 TDP1 CPT	ClpP mod	D3 antag	D3 ag
Cc1ccc2c(c1)C=CC(C#N)N2C(=O)c1ccccc1 (configuration not stated)	1.8µM*	53	1.6µM*	·	4	-2
NCc1csc(NC(=O)Nc2cccc(Cl)c2)n1	?	0	?	2%	5	2
CCCC(=O)N1c2nc(-c3ccco3)nn2C2(CCCCC2)[C@@H]2CCCC[C@@H]21	?	·	?	-7%	·	12
COC(=O)c1cccc(S(=O)(=O)N(Cc2ccco2)Cc2cc3cc(OC)ccc3[nH]c2=O)c1	?	-4	29µM*	-25%	26	24
NC(=O)CSc1cn(Cc2ccc(F)cc2)c2ccccc12	?	0	?	-6%	-23	0
CCOc1ccc(CCNC(=O)C2CCN(C(=O)N3CC(CC)Oc4ccccc43)CC2)cc1 (configuration not stated)	15µM*	·	15µM*	-3%	·	4
COc1ccc(NC(=O)c2nc(-c3ccc(C)cc3)n3c2CCCCC3)c(OC)c1	-20%	·	6%	-2%	·	12
CCN(C[C@H]1N[C@@](Cc2ccccc2)(C(=O)OC)[C@H]2C(=O)N(Cc3ccccc3)C(=O)[C@@H]12)S(=O)(=O)c1ccc(F)cc1	?	-16	18µM*	0%	-14	10
O=C(Cn1c(-c2cccs2)cc2ccccc21)N1CCN(c2ccccc2F)CC1	?	·	?	14µM*	·	-3
O=C(Nc1ccc2c(c1)CCC2)c1cnn2c1NC(c1ccco1)CC2C(F)(F)F (configuration not stated)	-58%	-5	12µM*	-4%	-6	2
O=C(O)c1cc(NC(=O)c2ccc(Cl)c([N+](=O)[O-])c2)cc(C(=O)O)c1	-16%	16	26%	·	-25	10
Cc1ccc2c(CN(C)Cc3ccccc3)cc(=O)oc2c1	?	36	18µM*	-8%	0	19
C=CC[C@H]1C=C[C@@H](C(C(=O)OC)C(=O)OC)CN1C(C)=O	-24%	23	-19%	0%	-12	1
COc1ccccc1Cc1c(C2CCCCC2)nc2ccc(Cl)cn12	26µM*	-14	23µM*	?	?	-15
Cc1ccc(S(=O)(=O)Nc2cccc(C(=O)NCc3cccnc3)c2)cc1F	4.6µM*	16	?	-3%	19	2
Cc1nnc(NC(=O)CSc2nc3[nH]ncc3c(=O)[nH]2)s1	15µM*	21	?	0%	3	1
COc1ccc(S(=O)(=O)c2c(C(=O)c3ccc(C)c(C)c3)cnc3ccc(F)cc23)cc1	6.5µM*	·	7.3µM*	-2%	·	-3
CC(C)(C)S(=O)(=O)N1Cc2ccc(CO)cc2[C@H]1CCO	0%	20	0%	0%	2	12
Cc1nnc2sc(-c3ccncc3)nn12	0%	0	9%	4%	12	8
Cc1nn2c(N)c(-c3ccccc3)cnc2c1-c1ccc(Cl)cc1	?	-69*	16µM*	0%	2	1
CCCCSCCCNC(=O)c1ccc(CS(=O)(=O)c2ccc(OC)cc2)o1	?	-3	18µM*	91%	-12	4
COc1ccccc1NC(=O)C(C)Sc1nc2ccccc2c(=O)n1CC1CCCO1 (configuration not stated)	-24%	-1	?	-3%	0	-6
COc1ccc(-c2c3c(=O)n(C)c(=O)n(C)c3c3c(-c4cccc(C)c4)nc4ccccc4n23)cc1	21µM*	·	?	-1%	·	-4
COc1ccc(CCNC(=O)CN2CCN(Cc3ccc(F)cc3)C2=O)cc1OC	?	-4	?	0%	-17	0
O=C(C[C@H]1C[C@@H]2c3cc(NC(=O)Nc4ccccc4F)ccc3O[C@@H]2[C@H](CO)O1)NCc1ccccn1	16µM*	-1	?	-2%	0	5
SMILES	DT40 TDP1 no CPT	IL1B secr inh	DT40 TDP1 CPT	ClpP mod	D3 antag	D3 ag
OCC1(CC2CCCCO2)CCN(C/C=C/c2ccccc2)CC1 (configuration not stated)	-28%	-7	5%	·	-68*	-13
COC(=O)c1c(C)[nH]c(C(=O)OCC(=O)c2ccc(C)s2)c1C	?	-72*	?	·	7	-1
CCn1c2ccccc2c2cc(/C=C3\C=Cc4ccccc43)ccc21	?	·	-20%	2%	·	·
CCc1cccc(CC)c1NC(=O)CSc1nnc(CCC(=O)O)c(=O)[nH]1	-19%	-12	3%	·	-7	0
NC(=O)CSC1=Nc2ccccc2C2=NC(c3ccccc3)C(=O)N12 (configuration not stated)	9%	0	1%	·	-7	5
c1cncc(-c2nc(N3CCCCCC3)c3ccccc3n2)c1	?	-21	?	1%	-1	0
C[C@H](N)CCP(=O)(O)O	-19%	·	-1%	·	·	·
O=C(NCCCN1CCOCC1)c1ccc2nc(Cc3cccc(Cl)c3)oc2c1	-22%	-2	-21%	-1%	11	0
Cc1ccc2nc(C3CCCCC3)c(CC(C)(C)C)n2c1	16µM*	33	?	?	33	2
COc1cccc(NS(=O)(=O)c2ccc3c(c2)NC(=O)C(C)S3)c1 (configuration not stated)	?	41	?	-1%	10	3
COc1ccc(NC(=O)COc2ccc(-c3nn(C)c(=O)c4ccccc34)cc2)cc1	?	-15	?	-5%	-18	-8
N#Cc1ccsc1NC(=O)CCc1ccccc1	21µM*	53	?	·	3	4
Cc1cc(S(=O)(=O)N2CCOCC2)ccc1OCC(=O)Nc1ccc(F)c(Cl)c1	-19%	12	?	·	-15	-8
